Compounds with a hit are over-represented: about 2.1% of the library has one in this group of screens.
TDP-43 yeast inh = TDP-43 toxicity inhibition in yeast. TDP-43 expressing yeast growth rescue, BacTiter-Glo, 24 h. Potency, µM (series often up to 46.1 µM), most hits filed as activators. 410,000 compounds, 1.8% hits. AID 652104; further: nearly all actives have a fitted effect of over 50% in size
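Yeast cells expressing TDP-43 under galactose induction are exposed to compounds for 24 hr at 30 deg C. BacTiter-Glo luminescence measures growth, so protective compounds score as activators.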
Abeta rescue = restores growth of yeast expressing A-beta42 peptide. yeast expressing A-beta42, growth rescue, OD600, 48 h; response scale: 0% DMSO, 100% iron-clioquinol control. AID 1347071. 410,000 compounds, 0.063% hits. Potency, µM (series often up to 46.1 µM), hits mostly activators; further: nearly all actives have a fitted effect of over 55% in size
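Yeast growth medium received pinned compounds, then yeast cells expressing toxic A-beta were added; plates incubated at 30 C for 48 hr. Growth read as absorbance at 600 nm, normalized to DMSO and equimolar FeCl3 plus clioquinol controls.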
aSyn rescue = inhibitors of alpha-synuclein toxicity in yeast; Potency, µM (titrated, usually from 46.1 µM), most hits filed as activators; 370,000 compounds, 0.14% hits; Yeast expressing alpha-synuclein, growth rescue, BacTiter-Glo, 24 h; further: nearly all actives have a fitted effect of over 65% in size
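Readout is rescue of growth in alpha-synuclein-expressing yeast, so inhibitors of toxicity appear as activators. Growth after 24 hr at 30 deg C in galactose medium is quantified by luminescence.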
FUS yeast rescue = FUS proteinopathy suppression in yeast | Potency, µM (highest dose often 76.6 µM), usual class: activators | AID 1347120 | 390,000 compounds, 0.24% hits | S. cerevisiae FUS-expressing, growth rescue, OD600, 24 h; further: nearly all actives have a fitted effect of over 55% in size
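Compound concentration series was pinned onto galactose-induced FUS-expressing yeast seeded at OD 0.005. Plates sat 24hr at 30C; absorbance at 600 nm gave growth. DMSO served as background control.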
Of the large screens only hits and unclear results are named; the others gave an inactive call. The call rests on the fitted dose curve; in most records, active means well fitted curve in the direction sought with a large enough effect; inconclusive means small, poorly fitted or top-dose-only effect, or another doubt; inactive means no such curve, though single readings can be large; an effect the other way counts as inactive or inconclusive.

CCCOc1ccc(-c2cc(C(C)=O)c3n(c2=O)CCC3)cc1	none (no result: TDP-43 yeast inh, Abeta rescue, aSyn rescue)
COC(=O)c1cccc(CN2C(=O)SC(Nc3ccc(Cl)cc3)C2=O)c1 (stereo not drawn)	TDP-43 yeast inh 16µM (no result: aSyn rescue)
CC(C)C[C@H](NC(C)(C)C(=O)NC1CCCCC1)C(=O)NCCc1c[nH]c2ccccc12	none (no result: TDP-43 yeast inh, Abeta rescue, aSyn rescue)
CCOc1ccc(-c2nn(-c3ccccc3)cc2C2NC(=O)NC(C)=C2C(=O)OC(C)C)cc1 (stereo not drawn)	FUS yeast rescue inconclusive
Cc1ccc(Sc2cnccc2C#N)cc1	TDP-43 yeast inh 13µM
COc1cc(CNC(=O)c2cc(-c3cc(F)ccc3OC(C)C)n[nH]2)cc(OC)c1	TDP-43 yeast inh inconclusive
O=C(Nc1c(-c2ccccc2)nc2ncccn12)c1ccc(F)cc1	none (no result: TDP-43 yeast inh, Abeta rescue, aSyn rescue)
COc1ccc(N2C(=O)c3ccccc3NC2c2ccc(OC)c(COc3ccc(NC(C)=O)cc3)c2)cc1 (stereo not drawn)	none (no result: TDP-43 yeast inh, Abeta rescue, FUS yeast rescue)
O=C(Nc1ccccc1)C1Cc2c(-c3ccccc3Oc3ccccc3)ccnc2O1 (stereo not drawn)	none
CC(C)(C)C(=O)NC(=S)NNC(=O)C(c1ccccc1)c1ccccc1	TDP-43 yeast inh inconclusive, Abeta rescue inconclusive, aSyn rescue 18µM
CCN(CCO)c1nc(SC)nc2c1sc1nc(-c3ccco3)c3c(c12)CCC3	TDP-43 yeast inh 10µM (no result: FUS yeast rescue)
COc1cccc(-n2cnnn2)c1	none
Cc1cc(NS(=O)(=O)c2ccc(-c3ccccc3)cc2)no1	TDP-43 yeast inh 10µM, Abeta rescue inconclusive
COc1ccc(-c2nc(C)c(CCNC(=O)c3ccccc3Br)s2)cc1OC	TDP-43 yeast inh 11.2µM (no result: aSyn rescue)
O=S(=O)(Nc1c(Br)cc(Br)c2cccnc12)C1CC1	none (no result: TDP-43 yeast inh, Abeta rescue, FUS yeast rescue)
N/C(=N\OC(=O)c1cc([N+](=O)[O-])ccc1Cl)c1cccnc1	TDP-43 yeast inh 13µM
O=C(CSCc1ccccc1Br)N/N=C/c1ccc2c(c1)OCO2	TDP-43 yeast inh 18µM (no result: FUS yeast rescue)
CCOc1ccc(N2C(=O)CC(N3CCN(c4ccc(Cl)cc4)CC3)C2=O)cc1 (stereo not drawn)	TDP-43 yeast inh 14µM
Cn1c(SCc2cccc(C(F)(F)F)c2)nnc1-c1ccco1	TDP-43 yeast inh 20µM
O=c1c(Cl)c(Nc2cccc(Cl)c2)cnn1-c1nc2ccccc2s1	none
NNC(=S)Nc1ccc(Cl)cc1	Abeta rescue inconclusive
CC(C)(C)OC(=O)NCCCC[C@H](NC(=O)c1[nH]cnc1C(=O)Nc1ccccc1)C(=O)OC(C)(C)C	FUS yeast rescue inconclusive
COc1cccc(-c2nnc3n2N=C(c2ccc(Cl)cc2)CS3)c1	none (no result: TDP-43 yeast inh, Abeta rescue, aSyn rescue)
CC1(C(=O)NS(=O)(=O)c2cccc(F)c2)CCN1C(=O)c1ccccc1CCc1ccccc1 (stereo not drawn)	TDP-43 yeast inh inconclusive
Cc1cccc(NNC(=S)Nc2ccccc2)c1	none
Cc1ccc(NC(=S)NCc2ccccc2)cc1C	TDP-43 yeast inh 13µM
Oc1ccc(NCc2ccc(OCc3ccccc3)cc2)cc1	TDP-43 yeast inh 16µM, FUS yeast rescue inconclusive
COC(=O)[C@]12CCCCC=C1N(CCc1ccc(OC)c(OC)c1)C(=O)[C@H](CC(=O)NCC13CC4CC(CC(C4)C1)C3)C2	FUS yeast rescue 8.91µM
Cc1cccc(C(=O)N2CCC(=O)N(C(COCc3ccc(Cl)cc3)Cc3ccccc3)CC2)c1 (stereo not drawn)	TDP-43 yeast inh 35µM, aSyn rescue inconclusive, FUS yeast rescue inconclusive
COc1cc2c(NC3CCN(C)CC3)nc(N3CCCN(C)CC3)nc2cc1OCCCN1CCOCC1	none (no result: TDP-43 yeast inh, Abeta rescue, FUS yeast rescue)
COc1nc2ccccc2nc1N1CCN(Cc2ccc3c(c2)OCO3)CC1	TDP-43 yeast inh 14µM
Cc1cn(C2OC(COC(=O)c3ccccc3)C(OC(=O)c3ccccc3)C2OC(=O)c2ccccc2)c(=O)[nH]c1=O (stereo not drawn)	FUS yeast rescue 25µM
CCCOc1ccc(F)cc1-c1cc(C(=O)NCc2ccco2)[nH]n1	TDP-43 yeast inh 14.1µM, aSyn rescue inconclusive
Cc1ccc(C)c(NS(=O)(=O)c2ccc(-c3cnc(C4CC4)o3)cc2)c1	TDP-43 yeast inh 32µM, aSyn rescue inconclusive, FUS yeast rescue inconclusive (no result: Abeta rescue)
Cc1ccc(NC(=O)C(C)c2ccc([N+](=O)[O-])cc2)cc1Cl (stereo not drawn)	TDP-43 yeast inh 11.2µM, Abeta rescue inconclusive
C/C(=N\Nc1nc(C(C)(C)C)cs1)c1ccccc1	TDP-43 yeast inh 22µM
Cc1cc(C)c(S(=O)(=O)Nc2cccc3cccnc23)c(C)c1	none (no result: TDP-43 yeast inh, Abeta rescue, FUS yeast rescue)
Cc1ccc(C(=O)C2CCN(CC(=O)NCc3cccs3)CC2)cc1	none (no result: TDP-43 yeast inh, Abeta rescue, aSyn rescue)
O=C(NCc1ccc(Cl)cc1)O[C@H]1CC[C@@]23CCCN2C(=O)CCC[C@H]3C1	none (no result: TDP-43 yeast inh, Abeta rescue, aSyn rescue)
CCOc1ccc(S(=O)(=O)N2CCN(c3nc(-c4ccccc4)nc4ccccc34)CC2)cc1OCC	none (no result: TDP-43 yeast inh, Abeta rescue, FUS yeast rescue)
Cn1c(=O)c2c(ncn2CCOc2cccc(Br)c2)n(C)c1=O	TDP-43 yeast inh 14.1µM

Source: PubChem (National Center for Advancing Translational Sciences (NCATS))
